Compounds with a hit are over-represented: about 0.34% of the library has one in this group of screens.
Tb PFK inh-1 – T. brucei PFK enzyme inhibition; O15648; T. brucei PFK, ADP-Glo luminescence; Potency, µM (titrated, usually from 57.5 µM), most hits filed as inhibitors; actives 0.17% (n = 330,000); note: nearly all actives have a fitted effect of over 60% in size
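1.25 nM PFK with 0.5 mM F6P and 0.1 mM ATP in 0.1 M TEA pH 8.0, 5 mM MgCl2, incubated 45 min at room temperature; ADP measured by ADP-Glo luminescence; compounds titrated up to 57 uM.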
BCR signal inh – inhibitors of chronic active B-cell receptor signaling. Potency, µM (doses to about 46.1 µM), most hits filed as inhibitors. actives 0.05% (n = 340,000). ABC-DLBCL IkBa-CBG/CBR reporter, luminescence ratio, 4 h. AID 493014; active = well fitted inhibition curve with a large enough effect in the signal ratio, with a control signal flat, not every such curve was filed as active; inconclusive = small, poorly fitted or top-dose-only effect, or effect the other way, or a change in a side signal; the % refers to the signal ratio
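TMD8 ABC-DLBCL cells carrying doxycycline-inducible green luciferase fused to IkappaBalpha plus unfused red luciferase were exposed to compounds (up to 46 uM) for 4 hrs at 37C. Activity came from the overlap-corrected green/red luminescence ratio.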
Pin1 inh – human Pin1 inhibition | Q13526 | AID 504891 | actives 0.009% (n = 390,000) | Potency, µM (titrated, usually from 115 µM), usual class: inhibitors | Pin1 FP peptide displacement, HiFluor488, 10 min; active = well fitted inhibition curve with a large enough effect in the polarisation, with a control signal flat, not every such curve was filed as active; inconclusive = small, poorly fitted or top-dose-only effect, or effect the other way, or a change in a side signal; inactive = no such curve, though single readings can be large or run the other way; the % refers to the polarisation
Tb PGK inh – inhibitors of T. brucei phosphoglycerate kinase; PGK/GAPDH coupled, Kinase-Glo luminescence, 60 min; Potency, µM (series often up to 57.5 µM), most hits filed as inhibitors; actives 0.043% (n = 380,000); AID 602233; note: nearly all actives have a fitted effect of over 60% in size
Target sequence (P07378 whole entry, looked up): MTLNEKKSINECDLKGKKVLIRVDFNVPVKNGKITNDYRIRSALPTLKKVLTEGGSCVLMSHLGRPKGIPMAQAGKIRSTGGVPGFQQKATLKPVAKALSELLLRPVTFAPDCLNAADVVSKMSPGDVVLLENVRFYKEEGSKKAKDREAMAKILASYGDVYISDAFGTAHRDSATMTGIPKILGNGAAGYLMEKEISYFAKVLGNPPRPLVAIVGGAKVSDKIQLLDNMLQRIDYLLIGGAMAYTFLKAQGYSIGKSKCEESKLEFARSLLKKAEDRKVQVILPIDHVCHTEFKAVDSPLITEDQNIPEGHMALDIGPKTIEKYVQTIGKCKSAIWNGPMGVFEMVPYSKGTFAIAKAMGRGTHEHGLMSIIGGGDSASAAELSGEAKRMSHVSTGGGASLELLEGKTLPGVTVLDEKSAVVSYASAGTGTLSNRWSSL
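Luminescent ATP detection (Kinase-Glo Plus) follows a 60-minute room-temperature incubation, with wells lacking PGK as controls. Buffer: 100 mM TEA (pH 7.6), 5 mM MgCl2, 0.01% Tween-20. Coupling enzyme GAPDH (100 nM final) supplies unstable 1,3-BPG in-well.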
PI4K2A inh – inhibitors of human PI4K2A. Q9BTU6. actives 0.13% (n = 420,000). purified PI4K2A, ADP-Glo luminescence, 1 h; hits give low values. activity change, negative = inhibition, % at 76.9 µM; in the data active = activity change below about -50%; inconclusive = mostly about -30% to -49%
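In this quantitative HTS, ADP production by PI4K2A was quantified luminescently after 1 h at ambient temperature; 100 microM adenosine served as plate-quality control.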
TbPFK ATP – Tb phosphofructokinase inhibition, orthogonal luminescence | shares compounds with Tb PFK inh-1 | Tb PFK enzyme, ATP depletion, Kinase-Glo Plus luminescence | Potency, µM (top dose mostly 57.5 µM) | actives 47% (n = 1,100); calls by dose curve; note: nearly all actives have a fitted effect of over 60% in size
Tb PFK inh-2 – validation of T. brucei phosphofructokinase inhibitors; shares compounds with Tb PFK inh-1; purified T. brucei PFK, ADP-Glo luminescence, 45 min; Potency, µM (highest dose often 57.5 µM), actives largely listed as inhibitors; actives 41% (n = 1,100); AID 504637; note: nearly all actives have a fitted effect of over 60% in size
Hits are given with their value; - = inactive; ? = inconclusive; . = not tested or not shown. Unless noted, calls come from the whole dose curve; as a rule, active = well fitted curve in the direction sought with a large enough effect; inconclusive = small, poorly fitted or top-dose-only effect, or another doubt; inactive = no such curve, though single readings can be large; an effect the other way counts as inactive or inconclusive.

SMILES | Tb PFK inh-1 | BCR signal inh | Pin1 inh | Tb PGK inh | PI4K2A inh | TbPFK ATP | Tb PFK inh-2
O=C1c2cccc3cccc(c23)C(=O)N1/N=C/c1ccc(O)cc1O | - | ? | ? | - | - | . | .
O=C(CNC(=O)c1ccccc1)OC(CCc1ccccc1)C(=O)Nc1cc(C(F)(F)F)ccc1Cl (centres undefined) | . | . | - | . | . | . | .
C=CCNc1nc(C(=O)OCC(=O)c2ccccc2)cs1 | 8.5µM | - | - | - | - | - | -
Oc1ccc(/C=N/N=C/c2ccc(O)c(O)c2)cc1O | 2.7µM | ? | - | ? | - | ? | ?
Oc1ccc(/C=N/Nc2nccnc2Cl)cc1 | ? | ? | - | 11µM | - | - | 19µM
COc1ccc(S(=O)(=O)Oc2ccc3ccccc3c2)cc1 | - | ? | - | - | - | . | .
COc1cc2c(cc1OC)-c1c(OC)c(OC)cc3c1C(C2)N(C)CC3 (centres undefined) | - | - | - | - | - | . | .
COc1cccc(C2c3c(ncn(-c4ccccc4SC)c3=N)Oc3ccc4ccccc4c32)c1 (centres undefined) | . | . | - | . | . | . | .
Cc1ccc(S(=O)(=O)N(C(=O)c2ccncc2)c2ccc(OC(=O)c3ccncc3)c3ccccc23)cc1 | 17µM | ? | - | - | - | 2.4µM | 2.7µM
CCn1c2ccccc2c2cc(NC(=O)CSc3nnc(C4CC4)n3Cc3ccco3)ccc21 | ? | ? | - | - | - | ? | -
C=CCN1CC[C@]23c4c5ccc(O)c4O[C@@H]2/C(=N/N=C2\CC[C@@]4(O)C6Cc7ccc(O)c8c7[C@@]4(CCN6CC=C)[C@@H]2O8)CC[C@@]3(O)C1C5 | . | . | . | . | - | . | .
Fc1cccc(NCc2ccoc2)c1 | ? | - | - | - | - | 12µM | 19µM
Nc1nc2ccccc2n1Cc1ccc(F)cc1 | . | . | . | . | - | . | .
c1coc(CNc2nc(-c3cccs3)nc3ccccc23)c1 | . | . | - | . | . | . | .
Cc1cc2c(s1)c1cnn(Cc3c(F)cccc3C(F)(F)F)c(=O)c1n2C | . | . | - | . | . | . | .
C=CCN1CCc2cccc3c2[C@H]1Cc1ccc(O)c(O)c1-3 | ? | - | - | - | - | 6µM | 6µM
Fc1cccc(NCc2cn3ccccc3n2)c1 | 12µM | - | - | - | - | ? | -
Cc1ccc(S(=O)(=O)N(C(=O)c2ccncc2)c2ccc(OC(=O)c3ccncc3)c3ccccc23)c(C)c1 | ? | ? | - | - | - | . | .
O=C1c2ccccc2C(=O)N1/N=C/c1ccc(O)c(O)c1O | 19µM | ? | . | - | - | 11µM | 27µM
Cc1cc2c(s1)c1cnn(Cc3ccccc3)c(=O)c1n2C | . | . | - | . | . | . | .
C=CCNc1nc(C(=O)OCC(=O)Nc2ccc(S(N)(=O)=O)cc2)cs1 | - | - | - | - | - | . | .
Fc1ccc(/C=N/Nc2nccnc2Cl)cc1 | - | - | - | ? | - | . | .
CCCc1cc(F)c(S(=O)(=O)N2CCN(S(=O)(=O)c3ccc4c(c3)OCCO4)CC2)cc1F | . | . | - | . | . | . | .
Cc1[nH]cnc1-c1ccc(Cl)cc1 | . | . | . | . | - | . | .
O=S(=O)(O)c1cc(OS(=O)(=O)c2ccccc2)cc2ccccc12 | 24µM | - | - | - | - | ? | ?
CN1CCc2cccc3c2C1Cc1ccc(O)c(O)c1-3 (centres undefined) | 4.3µM | - | - | - | - | 19µM | 17µM
NCCOc1ccccc1Cc1ccccc1 | 19µM | ? | - | - | - | ? | ?
COc1ccc(N2C(=O)CS(=O)C(c3ccccc3)C2=O)cc1 (centres undefined) | ? | ? | - | - | - | ? | -
O=C(N/N=C/c1ccc(O)c(O)c1O)/C(=C/c1ccc([N+](=O)[O-])cc1)NC(=O)c1ccccc1 | 24µM | ? | ? | - | - | 3.4µM | 11µM

Screening data (PubChem BioAssay)
